Measurements as given in article PMC7862700, “An all-to-all approach to the identification of sequence-specific readers for epigenetic DNA modifications on cytosine”.

Key:
Assay in all cases: DAPPL (digital affinity profiling via proximity ligation, sequencing); 10 mM Tris-HCl pH 7.5, 50 mM NaCl, 1 mM DTT, 4% glycerol, room temperature, 30 min; GST-TFs on glutathione beads, 16-mer random dsDNA library, 0.1% formaldehyde crosslink after washing; high values mean tight binding
Conditions in all cases: protein: recombinant; tags: N-terminal GST; dsDNA, one strand shown
ERF = biological target: T1, ERF (Homo sapiens, UniProt P50548 1-548)
T1 sequence: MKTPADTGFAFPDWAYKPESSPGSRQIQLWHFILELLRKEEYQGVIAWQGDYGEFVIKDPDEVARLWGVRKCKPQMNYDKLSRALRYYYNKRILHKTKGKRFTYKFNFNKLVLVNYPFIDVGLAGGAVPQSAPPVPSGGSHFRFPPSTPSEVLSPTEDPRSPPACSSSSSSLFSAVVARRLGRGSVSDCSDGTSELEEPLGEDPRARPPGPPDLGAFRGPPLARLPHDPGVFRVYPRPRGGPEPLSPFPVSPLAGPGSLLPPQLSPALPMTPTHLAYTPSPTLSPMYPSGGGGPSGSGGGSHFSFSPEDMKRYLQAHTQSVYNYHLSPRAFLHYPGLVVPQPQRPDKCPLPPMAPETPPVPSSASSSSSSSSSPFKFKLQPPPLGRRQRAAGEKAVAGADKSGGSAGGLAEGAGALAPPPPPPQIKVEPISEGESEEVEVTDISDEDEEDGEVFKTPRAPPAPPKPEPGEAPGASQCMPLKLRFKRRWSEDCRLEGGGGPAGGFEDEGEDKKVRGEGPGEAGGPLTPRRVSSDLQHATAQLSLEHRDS
Summary of the method: (§1)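 Pools of DNA-barcoded human transcription factors, expressed in yeast as GST fusions on glutathione beads and combined with a tag-only sample, were incubated with 200 nmole of a 16-mer random double-stranded DNA library. Incubation took 30 min at room temperature in Tris/NaCl/DTT/glycerol buffer and was followed by washing, 0.1% formaldehyde crosslinking, proximity ligation (BsaI/T4 ligase, 1 h, 37 °C), PCR amplification and sequencing on an Illumina NextSeq500. Binding signal is the ratio of a hexamer's read frequency for a factor to its frequency for the tag-only sample.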

ETV3L = biological target: T2, ETV3L (Homo sapiens, UniProt Q6ZN32 1-361)
T2 sequence: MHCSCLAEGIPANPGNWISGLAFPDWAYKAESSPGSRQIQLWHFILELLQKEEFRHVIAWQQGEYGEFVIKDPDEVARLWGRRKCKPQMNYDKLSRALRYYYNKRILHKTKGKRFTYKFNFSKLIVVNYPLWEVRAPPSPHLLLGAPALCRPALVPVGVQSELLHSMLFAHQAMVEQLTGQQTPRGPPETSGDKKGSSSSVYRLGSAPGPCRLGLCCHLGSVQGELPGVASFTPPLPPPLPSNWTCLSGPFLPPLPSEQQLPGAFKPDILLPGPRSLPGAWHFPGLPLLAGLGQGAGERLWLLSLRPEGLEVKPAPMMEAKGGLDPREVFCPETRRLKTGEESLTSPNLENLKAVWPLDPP
Summary of the method: as §1

ETS2 = biological target: T3, ETS2 (Homo sapiens, UniProt P15036 1-469)
T3 sequence: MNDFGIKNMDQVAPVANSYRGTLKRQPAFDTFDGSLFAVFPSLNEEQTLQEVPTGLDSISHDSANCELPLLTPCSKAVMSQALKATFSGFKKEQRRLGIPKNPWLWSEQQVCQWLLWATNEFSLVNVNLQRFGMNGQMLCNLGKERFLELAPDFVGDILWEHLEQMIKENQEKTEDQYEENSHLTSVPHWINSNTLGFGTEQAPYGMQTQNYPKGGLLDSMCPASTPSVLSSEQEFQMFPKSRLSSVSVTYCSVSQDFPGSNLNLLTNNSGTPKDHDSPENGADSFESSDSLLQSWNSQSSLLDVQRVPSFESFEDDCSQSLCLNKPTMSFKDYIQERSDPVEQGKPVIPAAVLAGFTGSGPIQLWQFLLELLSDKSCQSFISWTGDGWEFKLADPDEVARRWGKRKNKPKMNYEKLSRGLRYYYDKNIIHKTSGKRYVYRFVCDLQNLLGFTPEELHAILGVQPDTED
Summary of the method: as §1

SPDEF = biological target: T4, SPDEF (Homo sapiens, UniProt O95238 1-335)
T4 sequence: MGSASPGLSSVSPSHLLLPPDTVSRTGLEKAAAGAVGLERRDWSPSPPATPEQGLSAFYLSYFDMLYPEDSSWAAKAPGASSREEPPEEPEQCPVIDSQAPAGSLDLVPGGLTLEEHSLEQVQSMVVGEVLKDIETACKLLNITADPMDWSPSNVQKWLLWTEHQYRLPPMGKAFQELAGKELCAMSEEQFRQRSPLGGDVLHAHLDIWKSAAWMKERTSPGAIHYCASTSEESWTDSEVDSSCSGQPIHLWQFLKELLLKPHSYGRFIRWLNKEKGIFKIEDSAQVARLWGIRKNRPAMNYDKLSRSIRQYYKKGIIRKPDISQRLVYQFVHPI
Summary of the method: as §1

ETV7 = biological target: T5, ETV7 (Homo sapiens, UniProt Q9Y603 1-341)
T5 sequence: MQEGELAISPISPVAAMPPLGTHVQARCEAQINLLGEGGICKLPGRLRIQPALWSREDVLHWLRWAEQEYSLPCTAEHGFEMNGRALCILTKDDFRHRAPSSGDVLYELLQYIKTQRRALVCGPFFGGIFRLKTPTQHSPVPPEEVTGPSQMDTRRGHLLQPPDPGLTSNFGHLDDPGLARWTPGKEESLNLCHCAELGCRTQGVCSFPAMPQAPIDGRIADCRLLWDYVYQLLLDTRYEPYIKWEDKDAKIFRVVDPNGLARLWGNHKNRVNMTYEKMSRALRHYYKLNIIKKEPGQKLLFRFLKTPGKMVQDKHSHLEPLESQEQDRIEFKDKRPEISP
Summary of the method: as §1

ELF5 = biological target: T6, ELF5 (Homo sapiens, UniProt Q9UKW6-2 1-255)
T6 sequence: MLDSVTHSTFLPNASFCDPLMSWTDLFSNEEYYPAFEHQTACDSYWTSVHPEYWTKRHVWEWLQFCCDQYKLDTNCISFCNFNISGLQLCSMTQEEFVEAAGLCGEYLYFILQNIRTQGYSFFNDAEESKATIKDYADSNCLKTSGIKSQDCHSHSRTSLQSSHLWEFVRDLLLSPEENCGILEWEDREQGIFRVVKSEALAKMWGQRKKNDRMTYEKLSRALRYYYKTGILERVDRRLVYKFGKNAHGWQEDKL
Summary of the method: as §1

ETV3 = biological target: T7, ETV3 (Homo sapiens, UniProt P41162-2 1-143)
T7 sequence: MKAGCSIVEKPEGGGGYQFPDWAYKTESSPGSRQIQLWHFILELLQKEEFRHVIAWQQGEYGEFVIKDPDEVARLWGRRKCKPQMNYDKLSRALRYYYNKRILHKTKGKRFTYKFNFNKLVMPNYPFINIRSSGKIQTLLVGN
Summary of the method: as §1

ETV6 = ETV6 (Homo sapiens, UniProt P41212 1-452)
Chain of ETV6 (P41212 whole entry): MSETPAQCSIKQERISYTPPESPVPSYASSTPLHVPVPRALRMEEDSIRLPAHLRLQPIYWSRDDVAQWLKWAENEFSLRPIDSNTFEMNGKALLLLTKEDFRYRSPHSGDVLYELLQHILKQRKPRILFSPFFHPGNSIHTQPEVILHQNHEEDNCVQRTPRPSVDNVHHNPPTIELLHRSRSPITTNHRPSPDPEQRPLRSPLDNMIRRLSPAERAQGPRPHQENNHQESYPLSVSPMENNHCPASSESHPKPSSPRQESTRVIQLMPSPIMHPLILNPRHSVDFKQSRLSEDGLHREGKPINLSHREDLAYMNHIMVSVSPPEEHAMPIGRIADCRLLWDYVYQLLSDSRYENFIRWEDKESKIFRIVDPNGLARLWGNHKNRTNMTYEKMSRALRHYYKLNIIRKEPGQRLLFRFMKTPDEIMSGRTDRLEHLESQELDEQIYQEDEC
Summary of the method: as §1

| Sequence | binding signal (ERF) | binding signal (ETV3L) | binding signal (ETS2) | binding signal (SPDEF) | binding signal (ETV7) | binding signal (ELF5) | binding signal (ETV3) | binding signal (ETV6) |
| --- | --- | --- | --- | --- | --- | --- | --- | --- |
| ACTCCA | 1.26 fold enrichment (6-mer frequency, TF over GST control) | 1.11 fold enrichment (6-mer frequency, TF over GST control) | 1.28 fold enrichment (6-mer frequency, TF over GST control) | 1.16 fold enrichment (6-mer frequency, TF over GST control) | 1.18 fold enrichment (6-mer frequency, TF over GST control) | 1.14 fold enrichment (6-mer frequency, TF over GST control) | 1.17 fold enrichment (6-mer frequency, TF over GST control) | 1.13 fold enrichment (6-mer frequency, TF over GST control) |
| TGTACT | 1.11 fold enrichment (6-mer frequency, TF over GST control) | 1.26 fold enrichment (6-mer frequency, TF over GST control) | 1.27 fold enrichment (6-mer frequency, TF over GST control) | 1.71 fold enrichment (6-mer frequency, TF over GST control) | 1.24 fold enrichment (6-mer frequency, TF over GST control) | 1.37 fold enrichment (6-mer frequency, TF over GST control) | 1.22 fold enrichment (6-mer frequency, TF over GST control) | 1.28 fold enrichment (6-mer frequency, TF over GST control) |
| AACAAG | 1.19 fold enrichment (6-mer frequency, TF over GST control) | 1.18 fold enrichment (6-mer frequency, TF over GST control) | 1.06 fold enrichment (6-mer frequency, TF over GST control) | 1.05 fold enrichment (6-mer frequency, TF over GST control) | 1.14 fold enrichment (6-mer frequency, TF over GST control) | 1.22 fold enrichment (6-mer frequency, TF over GST control) | 1.11 fold enrichment (6-mer frequency, TF over GST control) | 1.12 fold enrichment (6-mer frequency, TF over GST control) |
| TGCCCG | 1.13 fold enrichment (6-mer frequency, TF over GST control) | 1.16 fold enrichment (6-mer frequency, TF over GST control) | 1.26 fold enrichment (6-mer frequency, TF over GST control) | 1.28 fold enrichment (6-mer frequency, TF over GST control) | 1.34 fold enrichment (6-mer frequency, TF over GST control) | 1.19 fold enrichment (6-mer frequency, TF over GST control) | 1.24 fold enrichment (6-mer frequency, TF over GST control) | 1.19 fold enrichment (6-mer frequency, TF over GST control) |
| TTGTCC | 1.35 fold enrichment (6-mer frequency, TF over GST control) | 1.43 fold enrichment (6-mer frequency, TF over GST control) | 1.38 fold enrichment (6-mer frequency, TF over GST control) | 1.45 fold enrichment (6-mer frequency, TF over GST control) | 1.25 fold enrichment (6-mer frequency, TF over GST control) | 1.39 fold enrichment (6-mer frequency, TF over GST control) | 1.36 fold enrichment (6-mer frequency, TF over GST control) | 1.32 fold enrichment (6-mer frequency, TF over GST control) |
| TTTCTT | 1.22 fold enrichment (6-mer frequency, TF over GST control) | 1.34 fold enrichment (6-mer frequency, TF over GST control) | 1.32 fold enrichment (6-mer frequency, TF over GST control) | 1.19 fold enrichment (6-mer frequency, TF over GST control) | 1.37 fold enrichment (6-mer frequency, TF over GST control) | 1.31 fold enrichment (6-mer frequency, TF over GST control) | 1.34 fold enrichment (6-mer frequency, TF over GST control) | 1.23 fold enrichment (6-mer frequency, TF over GST control) |
